This excerpt belongs to a sample that is enriched for hits.
LmPK inhibitor = blocks Leishmania mexicana pyruvate kinase activity. Q27686. 0.37% of 290,000 active. purified LmPK, Kinase-Glo ATP luminescence, 1 h. Potency, µM (series often up to 57.5 µM), for the others: at the highest dose activity change, negative = inhibition, most hits filed as inhibitors; also: potency is read from the fitted curve at half-maximal effect; % is scaled to controls: 0 for no effect and ±100 for the full control effect
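Kinase-Glo luminescence read after 1 h RT reaction of 0.1 nM LmPK with 0.5 mM PEP and 0.1 mM ADP. Activity scaled between uninhibited and enzyme-free controls.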
RE007 growth inh = less growth of the S. pombe RE007 Vpr strain; Potency, µM (titrated, usually from 92.2 µM), inactives show at the highest dose activity change, negative = less growth, hits mostly inhibitors; S. pombe RE007 Vpr strain, BacTiter-Glo ATP luminescence, 24 h; AID 651644; 0.21% of 360,000 active; active = well fitted falling curve with a large enough effect; inconclusive = small, poorly fitted or top-dose-only effect; inactive = no such curve, though single readings can be large or run the other way; also: potency is read from the fitted curve at half-maximal effect; % is scaled to controls: 0 for no effect and ±100 for the full control effect; nearly all actives have a fitted effect of over 50% in size
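Fission yeast RE007 carrying one integrated HIV-1 vpr copy, seeded at OD 0.01 in PMG+AL medium with 23 nL pinned compound. Grown 24 h at 30 degrees; viability read by BacTiter-Glo luminescence after 5 min.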
Shiga inhibitor = Shiga toxin inhibition; Vero cells, Shiga toxin protein synthesis inhibition reporter; 9.2% of 290,000 active; inhibition, % at 38.7 µM; in the data active = inhibition mostly above about 28%, no sharp cut-off; inactive = mostly below about 43%; also: 0% is about no effect
FBPA Giardia inh = blocks Giardia fructose-bisphosphate aldolase activity | Potency, µM (doses to about 59.6 µM), for the others: top-dose activity, negative = inhibition, hits mostly inhibitors | purified Giardia FBPA | 0.71% of 290,000 active; also: potency is read from the fitted curve at half-maximal effect; % is scaled to controls: 0 for no effect and ±100 for the full control effect; nearly all actives have a fitted effect of over 55% in size
Target sequence (A8B2U2 whole entry, looked up): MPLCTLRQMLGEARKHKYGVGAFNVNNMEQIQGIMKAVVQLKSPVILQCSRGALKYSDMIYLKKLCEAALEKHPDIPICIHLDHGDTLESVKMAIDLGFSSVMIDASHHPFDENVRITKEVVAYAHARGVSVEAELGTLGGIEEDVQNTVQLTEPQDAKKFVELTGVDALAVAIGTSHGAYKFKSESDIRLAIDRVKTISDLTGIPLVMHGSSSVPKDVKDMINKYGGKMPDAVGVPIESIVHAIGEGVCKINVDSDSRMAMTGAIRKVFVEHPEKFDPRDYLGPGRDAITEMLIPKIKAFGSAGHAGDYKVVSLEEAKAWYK
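40 nM FBPA preincubated 10 min at RT with compound (up to 57.5 uM final), then substrate plus GAPDH/TPI/NAD/arsenate coupling and diaphorase/resazurin added. Fluorescence read after 20 min at RT, 525/598 nm.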
Tb PYK inh = blocks Trypanosoma brucei pyruvate kinase | Q57TT1 | TbPYK enzyme, Kinase-Glo Plus ATP luminescence, 45 min | Potency, µM (highest dose often 76.8 µM), for the others: at the top dose activity, negative = inhibition, hits mostly inhibitors | 0.12% of 410,000 active | AID 624173; also: potency is read from the fitted curve at half-maximal effect; % is scaled to controls: 0 for no effect and ±100 for the full control effect; nearly all actives have a fitted effect of over 50% in size
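Readout: single end-point luminescence (Kinase-Glo Plus, 10 min). Reaction conditions were TbPYK/substrate plus 130 uM ADP, 45 min at RT, pH 7.2 TEA buffer. No-enzyme wells served as controls, and data were normalized before concentration-response fitting.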
CHX counter = counter-screen for Shiga toxin inhibitors: cycloheximide protein synthesis inhibition | cell reporter, cycloheximide protein synthesis inhibition counterscreen | max response, % | 12% of 300,000 active | AID 2314; in the data active = max response mostly above about 13%, no sharp cut-off; inactive = mostly below about 14%; also: read at 38.3 µM for the half of the compounds with a filed dose; 0% is about no effect
An asterisk follows results filed as active; [ ] = remark or other dose. Unless noted, calls follow the shape of the dose curve; as a rule, active = well fitted curve in the direction sought with a large enough effect; inconclusive = small, poorly fitted or top-dose-only effect, or another doubt; inactive = no such curve, though single readings can be large; an effect the other way counts as inactive or inconclusive.

Results for C[C@H](CO)N1C[C@H](C)[C@@H](CN(C)Cc2ccc(C(=O)O)cc2)Oc2c(NS(=O)(=O)c3cn(C)cn3)cccc2C1=O ?
RE007 growth inh: 5%; Tb PYK inh: -1%

Results for O=C(NCc1ccccc1)c1c[nH]c2ccccc2c1=O ?
LmPK inhibitor: -8%; RE007 growth inh: -12%; Shiga inhibitor: 15; FBPA Giardia inh: 7%; Tb PYK inh: -3%; CHX counter: 1

How did CCOC(=O)c1c(C)nc2c3ccccc3ccn12 do in these assays?
LmPK inhibitor: -16%; RE007 growth inh: -16%; Shiga inhibitor: 37*; FBPA Giardia inh: -13%; Tb PYK inh: -2%; CHX counter: 32*

How did O=C(CSc1oc(-c2ccco2)nc1S(=O)(=O)c1ccc(Cl)cc1)Nc1ccc(F)cc1 do in these assays?
Tb PYK inh: -1%

How did COc1ncccc1-c1ccc2nncn2c1 do in these assays?
RE007 growth inh: -4%[18.4 µM]; Tb PYK inh: -1%

What do the screens show for `COc1ccc2[nH]c(=O)c(CNc3cccc(C)c3)cc2c1`?
LmPK inhibitor: 2%; RE007 growth inh: 0%; Shiga inhibitor: 37; FBPA Giardia inh: inconclusive; Tb PYK inh: 2%; CHX counter: 29*

How did COc1c2c(nc3occc13)C(CC=C(C)C)(OC)C(=O)C=C2 (stereo unspecified) do in these assays?
LmPK inhibitor: -10%; RE007 growth inh: 4%; Shiga inhibitor: -7; FBPA Giardia inh: 2%; Tb PYK inh: -1%; CHX counter: -1

Results for CCOC(=O)c1ccc(NC(=O)NCc2ccc(OC)cc2)cc1 ?
LmPK inhibitor: -4%; RE007 growth inh: 7%; Shiga inhibitor: 31; FBPA Giardia inh: 2%; Tb PYK inh: -4%; CHX counter: 13

How did COc1cccc(C(=O)OCC(=O)NCCCc2ccccc2)c1 do in these assays?
LmPK inhibitor: 3%; RE007 growth inh: 1%; Shiga inhibitor: -7; FBPA Giardia inh: 4%; Tb PYK inh: 6%; CHX counter: -2

Results for C=CCSc1ncc(C(=O)OCC)c(N)n1 ?
LmPK inhibitor: -6%; RE007 growth inh: 3%; Shiga inhibitor: 51*; FBPA Giardia inh: 2%; Tb PYK inh: -3%; CHX counter: 41*

How did O=C(COc1ccccc1)Nc1ccc2c(c1)nc1n2CCSC1 do in these assays?
LmPK inhibitor: 3%; RE007 growth inh: -9%; Shiga inhibitor: 146; FBPA Giardia inh: 5%; Tb PYK inh: -10%; CHX counter: 24*

Results for COc1ccc(C(=O)Nc2nnc(SCC(=O)NC3CC3)s2)cc1 ?
LmPK inhibitor: -4%; RE007 growth inh: 9%; Shiga inhibitor: 51*; FBPA Giardia inh: -3%; Tb PYK inh: 2%; CHX counter: 39*

What do the screens show for `CCOC(=O)C1CCCN(C(=O)c2cc(COc3ccc(C)nc3)on2)C1` (stereo unspecified)?
LmPK inhibitor: -7%; RE007 growth inh: -12%; Shiga inhibitor: 73*; Tb PYK inh: -6%; CHX counter: 51*

Results for Cn1ncc2c(NNC(=O)Cc3ccccc3)ncnc21 ?
LmPK inhibitor: 0%; RE007 growth inh: 13%; Shiga inhibitor: -6; FBPA Giardia inh: -1%; Tb PYK inh: -4%; CHX counter: -4

Results for O=C(Nc1ccc(OC(F)F)cc1)c1ccccn1 ?
LmPK inhibitor: -5%; RE007 growth inh: 18%; Shiga inhibitor: 16; FBPA Giardia inh: -6%; Tb PYK inh: 2%; CHX counter: 8

What do the screens show for `O=C1OC(c2ccccc2)=N/C1=C\C=C\c1ccco1`?
LmPK inhibitor: 3%; RE007 growth inh: -1%; Shiga inhibitor: -8; FBPA Giardia inh: -1%; Tb PYK inh: -6%; CHX counter: 2

What do the screens show for `CCOC(=O)C1(Cc2ccccc2)CCCN(C(=O)C=C(C)C)C1` (stereo unspecified)?
LmPK inhibitor: 1%; RE007 growth inh: 1%; Shiga inhibitor: 86*; FBPA Giardia inh: 0%; Tb PYK inh: 2%; CHX counter: 24*

Results for CCOc1ccc(Oc2ccc(C(F)(F)F)cc2N)cc1 ?
LmPK inhibitor: 5%; RE007 growth inh: 16%; Shiga inhibitor: 44; FBPA Giardia inh: 0%; Tb PYK inh: -5%; CHX counter: 16*

How did COC(=O)c1sccc1NC(=O)NC1CCCCC1 do in these assays?
LmPK inhibitor: -13%; RE007 growth inh: -12%; Shiga inhibitor: 31; FBPA Giardia inh: -7%; Tb PYK inh: 2%; CHX counter: 47*

What do the screens show for `COc1ccc(C(=O)COC(=O)c2ccc(OC)c(OC)c2)cc1OC`?
LmPK inhibitor: -10%; RE007 growth inh: 6%; Shiga inhibitor: -5; FBPA Giardia inh: 2%; Tb PYK inh: 2%; CHX counter: -2

Results for O=C(/C=C/c1ccc(Cl)cc1Cl)OCC(=O)N1CCCC1 ?
RE007 growth inh: -24%; Tb PYK inh: -7%

Results for CN(C(=O)COc1ccc(Cl)cc1Br)C1CCCCC1 ?
LmPK inhibitor: -2%; RE007 growth inh: -2%; Shiga inhibitor: 72*; FBPA Giardia inh: 2%; Tb PYK inh: -2%; CHX counter: 45*

Results for Cn1c(=O)oc2cc(S(=O)(=O)NC(CC(=O)O)c3cccc(Br)c3)ccc21 (stereo unspecified) ?
Tb PYK inh: -5%

What do the screens show for `O=C(Nc1ccc(Oc2cccnc2)cc1)C1CCCCN1Cc1ccc(CO)o1` (stereo unspecified)?
LmPK inhibitor: -3%; RE007 growth inh: -9%; Shiga inhibitor: -3; FBPA Giardia inh: -12%; Tb PYK inh: -8%; CHX counter: -3

Results for CC(C)(C)C(=O)Nc1ccc(/C=C/C(=O)c2ccco2)cc1 ?
LmPK inhibitor: 1%; RE007 growth inh: -9%; FBPA Giardia inh: 9%; Tb PYK inh: -15%; CHX counter: 25*

What do the screens show for `COc1ccc(C(=O)Nc2ccccc2C(=O)NC(Cc2ccc(O)cc2)C(=O)NNC(=O)c2ccccc2Cl)cc1` (stereo unspecified)?
LmPK inhibitor: 1%; RE007 growth inh: 9%; Shiga inhibitor: 4; FBPA Giardia inh: -5%; Tb PYK inh: -5%; CHX counter: 12*

How did CCS(=O)(=O)N1CCc2cc(C(=O)N3CCN(c4ccc(OC)cc4)CC3)ccc21 do in these assays?
Tb PYK inh: -4%

What do the screens show for `Cc1ccc(C)c(NC(=S)N2CCC(NC(=O)c3ccccc3)CC2)c1`?
LmPK inhibitor: -4%; RE007 growth inh: 3%; Shiga inhibitor: 3; FBPA Giardia inh: -12%; Tb PYK inh: -6%; CHX counter: -6

How did O=C(/C=C/c1ccccc1)Nc1cccc(C(=O)O)c1 do in these assays?
LmPK inhibitor: inconclusive; RE007 growth inh: -9%; Shiga inhibitor: 24*; FBPA Giardia inh: -2%; Tb PYK inh: -11%; CHX counter: 35*

How did Cc1ccc(/C=N/NC(=O)c2cccnc2)s1 do in these assays?
LmPK inhibitor: -8%; RE007 growth inh: -10%; Shiga inhibitor: 58*; FBPA Giardia inh: 0%; Tb PYK inh: 0%; CHX counter: 18*

What do the screens show for `O=C(O)c1cccc(Nc2ncnc3ccc(Br)cc23)c1`?
LmPK inhibitor: 6%; RE007 growth inh: 11%; Shiga inhibitor: 43*; FBPA Giardia inh: -20%; Tb PYK inh: 1%; CHX counter: 25*

What do the screens show for `CCc1ccc(NC(=O)CCn2ccnc2C)cc1`?
LmPK inhibitor: 9%; RE007 growth inh: -17%; Shiga inhibitor: -11; FBPA Giardia inh: -2%; Tb PYK inh: -10%; CHX counter: 7

Assay outcomes: PubChem, National Center for Advancing Translational Sciences (NCATS)
